The results in this text go back to PubChem BioAssay (EPA / NIEHS).

Experiment [1] deals with mouse Estrogen Receptor alpha (Era), Esr1 (gene 13982) (UniProt P19785). The experiment in a line: NVS_NR_mERa: NovaScreen (NVS) Nuclear Receptor Binding Assay for mouse Estrogen Receptor alpha (Era) (AID 2283378).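 Further: hit means loss of bound radioligand signal relative to DMSO.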 A digest of the protocol: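 Cell-free radioligand binding with extracted mouse Era protein; competitive displacement of radiolabelled ligand, read by filter-based scintillation counting 18 hours after dosing. Loss of signal versus DMSO baseline taken as binding; single screening concentration 25 uM, actives followed in concentration series.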

Experiment [2] deals with Estrogen receptor (Homo sapiens) + Estrogen receptor beta (Homo sapiens) (UniProt P03372+Q92731). In words: OT_ER_ERaERb_1440: Odyssey Thera (OT) 24-hour HEK293T Protein-Complementation Assay for Estrogen Receptor-alpha/-beta Homodimer (AID 2283356).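 Further: heteromer of ER alpha and ER beta binding domains; hits raise reporter fluorescence and both agonists and antagonists give an increase.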 A digest of the protocol: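 HEK293T cells stably expressing a PCA pair of ERα LBD (aa 310-547) and ERβ LBD (aa 263-489) were dosed for 24 h. Fluorescence intensity increase versus DMSO vehicle was fitted as gain-of-signal.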

In experiment [3] the target is Estrogen receptor beta (Homo sapiens) (UniProt Q92731). In words: OT_ER_ERbERb_0480: Odyssey Thera (OT) 8-hour HEK293T Protein-Complementation Assay for Estrogen Receptor-beta/-beta Homodimer (AID 2283357).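 Further: active means signal gain over DMSO baseline.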 A digest of the protocol: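 Readout: increase in mean fluorescence intensity (nucleus for agonists; nucleus plus cytoplasm for antagonists) relative to DMSO, from a reporter-fragment complementation of human ER-beta LBD homodimer in HEK293T cells dosed 8 hours.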

Experiment [4] addresses rat Serotonin Transporter (SERT), Slc6a4 (gene 25553) (UniProt P31652). The experiment in a line: NVS_TR_rSERT: NovaScreen (NVS) Transporter Assay for rat Serotonin Transporter (SERT) (AID 2283375). Summed up: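 Rat forebrain membranes were incubated with test chemical for 1 hour; radioligand binding to SERT was measured by filter-based scintillation counting. Primary screen ran in duplicate at 25 uM, with actives followed up in concentration series; DMSO served as negative control.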

For experiment [5], the target named is human Norepinephrine Transporter (NET), SLC6A2 (gene 6530) (UniProt P23975). The experiment in a line: NVS_TR_hNET: NovaScreen (NVS) Transporter Assay for human Norepinephrine Transporter (NET) (AID 2283377).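 Further: cell-free membrane protein extracted from CHO cells expressing human NET.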 Summed up: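 Radioligand binding to human NET in cell-free CHO-derived protein preparations, read by filter-based scintillation counting 1 hour after dosing. Loss of signal versus DMSO baseline indicated displacement; primary screening in duplicate at 25 uM, actives then titrated.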

Experiment [6] has as its target Nuclear receptor subfamily 1 group I member 2 (Homo sapiens) (UniProt O75469). In words: NVS_NR_hPXR: NovaScreen (NVS) Nuclear Receptor Binding Assay for human Pregnane X Receptor (PXR) (AID 2283365).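 Further: a drop in FRET signal versus DMSO baseline means the compound binds.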 A digest of the protocol:
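Cell-free binding assay with extracted human PXR protein, read by TR-FRET 2 h after dosing; loss of signal relative to DMSO baseline indicates binding. Primary screen at 25 uM in duplicate, actives retested in concentration series.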

Experiment [7] deals with Androgen Receptor/SRC-1 Co-activator, AR (gene 367) (UniProt P10275). The experiment in a line: OT_AR_ARSRC1_0960: Odyssey Thera (OT) 16-hour HEK293T Protein-Complementation Assay for Androgen Receptor/SRC-1 Co-activator (AID 2283353).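 Further: actives raise the signal above DMSO so potency reflects increased AR and SRC-1 complex.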 Summed up:
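HEK293T cells stably expressing AR and SRC-1 fused to Venus YFP fragments, imaged 16 h after dosing. Nuclear/cytoplasmic fluorescence ratio at 488 nm from at least 400 cells per image; gain of signal relative to DMSO.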

For experiment [8] the target is unchanged. The experiment in a line: OT_AR_ARSRC1_0480: Odyssey Thera (OT) 8-hour HEK293T Protein-Complementation Assay for Androgen Receptor/SRC-1 Co-activator (AID 2283354).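 Further: hits raise the complementation signal above DMSO so AC50 marks enhancers.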 Summed up: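 HEK293T cells stably expressing AR and SRC-1 fused to split Venus YFP fragments via (Gly4Ser)2 linkers were read 8 h after compound dosing. Complementation was imaged at 488 and 635nm, and nuclear/cytoplasmic fluorescence ratio (488nm) was taken over ≥400 cells; gain-of-signal versus DMSO.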

A further experiment concerns the target PGR (gene 5241) (UniProt P06401). In words: NVS_NR_hPR: NovaScreen (NVS) Nuclear Receptor Binding Assay for human Progestron Receptor (PR) (AID 2283360).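 Further: active means loss of bound radioligand signal versus DMSO baseline.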 Summed up:
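T47D lysate; tritiated or iodinated radioligand; scintillation count at 18 h. DMSO = negative control/baseline. Primary: 25 uM, duplicate. Secondary: concentration series for actives.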

The target of experiment [9] is human Dopamine Transporter (DAT), SLC6A3 (gene 6531) (UniProt Q01959). In words: NVS_TR_hDAT: NovaScreen (NVS) Transporter Assay for human Dopamine Transporter (DAT) (AID 2283374).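 Further: activity means loss of bound radioligand signal relative to DMSO.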 A digest of the protocol:
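Cell-free radioligand binding to extracted human DAT protein, read 1 h after dosing by filter-based scintillation counting. Loss of specific binding scored against DMSO baseline; primary screen in duplicate at 25 uM, actives then run in concentration series.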

Experiment [10] addresses rat Androgen Receptor (AR), Ar (gene 24208) (UniProt P15207). The experiment in a line: NVS_NR_rAR: NovaScreen (NVS) Nuclear Receptor Binding Assay for rat Androgen Receptor (AR) (AID 2283366). A digest of the protocol:
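Cell-free radioligand binding on extracts of prostate from testosterone-pretreated rats, read by filter-based scintillation counting 18 h after dosing. Loss of bound signal fitted positively versus DMSO; primary screen in duplicate at 25 uM, actives followed up in concentration series.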

The target of experiment [11] is guinea pig Sigma Receptor, Non-selective Binding, SIGMAR1 (gene 100135589) (UniProt Q60492). The experiment in a line: NVS_OR_gSIGMA_NonSelective: NovaScreen (NVS) Nuclear Receptor Binding Assay for guinea pig Sigma Receptor, Non-selective Binding (AID 2283367). A digest of the protocol:
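Guinea pig brain membranes, cell-free radioligand binding; read 1 h after dosing by filter-based scintillation counting. Loss of signal vs DMSO baseline taken as displacement. Primary screen single concentration 25 uM in duplicate; actives retested in concentration series.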

Experiment [12] has as its system guinea pig Dopamine Transporter (DAT), gene 100714898. The experiment in a line: NVS_TR_gDAT: NovaScreen (NVS) Transporter Assay for guinea pig Dopamine Transporter (DAT) (AID 2283369).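 Further: active compounds lower bound radioligand signal relative to DMSO.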 A digest of the protocol:
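Guinea pig striatal membranes; radioligand displacement measured by filter-based scintillation counting 2 h after dosing. Initial duplicate screen at 25 uM, then concentration-response up to 50 uM for hits; loss of signal versus DMSO baseline.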

Experiment [13] has as its target Retinoic acid receptor alpha (Homo sapiens) (UniProt P10276). The experiment in a line: NVS_NR_hRAR_Antagonist: NovaScreen (NVS) Nuclear Receptor Binding Assay for human Retinoic Acid Alpha Receptor Antagonism (RAR) (AID 2283358). A digest of the protocol: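 Cell-free TR-FRET binding assay on extracted receptor protein, run in antagonist mode; signal read 2 hours after chemical dosing. Loss of signal was fitted relative to DMSO baseline. Screened at 25 uM in duplicate, actives followed up in concentration series.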

Experiment [14] concerns the target human Peroxisome Proliferator-activated Receptor alpha (PPARa), PPARA (gene 5465) (UniProt Q07869). The experiment in a line: NVS_NR_hPPARa: NovaScreen (NVS) Nuclear Receptor Binding Assay for human Peroxisome Proliferator-activated Receptor alpha (PPARa) (AID 2283359).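 Further: activity means loss of TR-FRET signal versus DMSO baseline.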 A digest of the protocol:
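Cell-free binding assay with extracted human protein, read by TR-FRET 1 h after chemical dosing. Loss of signal relative to DMSO baseline indicates binding. Primary screen used duplicate single concentration (25 uM); actives followed up in concentration series.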

The target in experiment [15] is Glucocorticoid receptor (Homo sapiens) (UniProt P04150). The experiment in a line: NVS_NR_hGR: NovaScreen (NVS) Nuclear Receptor Binding Assay for human Glucocorticoid Receptor (GR) (AID 2283363).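 Further: activity is loss of specific radioligand binding signal relative to DMSO.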 Summed up:
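Cell-free radioligand binding with extracted receptor protein, read by filter-based scintillation counting 16 hours after dosing. Loss of specific signal versus DMSO baseline was scored. Primary screen ran in duplicate at 25 uM; actives were followed up in concentration series.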

Experiment [16] concerns the target Peroxisome proliferator-activated receptor gamma (Homo sapiens) (UniProt P37231). The experiment in a line: NVS_NR_hPPARg: NovaScreen (NVS) Nuclear Receptor Binding Assay for human Peroxisome Proliferator-activated Receptor gamma (PPARg) (AID 2283370). Summed up:
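Cell-free binding to extracted PPARg protein, read by fluorescence polarization 2 h after dosing; loss of signal relative to DMSO baseline marks displacement. Primary screen in duplicate at 25 uM, actives retested in concentration series.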

Structures are written as SMILES. Records with an inconclusive call do not appear. Active and inactive are the calls of the source. How the source made its calls: active means hit-call score of the fitted dose curve at least 0.9, where 1 is the maximum; inconclusive means response in the unintended direction; inactive means score below 0.9.

Sequence of human Dopamine Transporter (DAT), SLC6A3 (gene 6531) (Q01959 whole entry, looked up): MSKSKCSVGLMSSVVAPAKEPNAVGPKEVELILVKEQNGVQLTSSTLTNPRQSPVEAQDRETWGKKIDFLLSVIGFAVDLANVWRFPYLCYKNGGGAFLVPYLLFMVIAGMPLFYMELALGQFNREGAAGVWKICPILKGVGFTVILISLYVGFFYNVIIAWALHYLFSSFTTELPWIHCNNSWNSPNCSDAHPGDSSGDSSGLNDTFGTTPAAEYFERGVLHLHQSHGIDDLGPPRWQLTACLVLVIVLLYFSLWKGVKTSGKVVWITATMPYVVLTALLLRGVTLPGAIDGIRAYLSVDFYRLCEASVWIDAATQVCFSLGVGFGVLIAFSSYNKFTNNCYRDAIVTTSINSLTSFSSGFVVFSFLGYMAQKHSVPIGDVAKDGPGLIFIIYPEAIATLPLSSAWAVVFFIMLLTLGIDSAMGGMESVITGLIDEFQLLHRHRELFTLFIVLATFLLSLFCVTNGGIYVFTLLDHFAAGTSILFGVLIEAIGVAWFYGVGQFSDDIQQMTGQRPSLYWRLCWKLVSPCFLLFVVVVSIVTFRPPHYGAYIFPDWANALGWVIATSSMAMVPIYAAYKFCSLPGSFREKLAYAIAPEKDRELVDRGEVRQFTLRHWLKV
Sequence of Estrogen receptor beta (Homo sapiens) (Q92731 whole entry, looked up, the tested form may be a part): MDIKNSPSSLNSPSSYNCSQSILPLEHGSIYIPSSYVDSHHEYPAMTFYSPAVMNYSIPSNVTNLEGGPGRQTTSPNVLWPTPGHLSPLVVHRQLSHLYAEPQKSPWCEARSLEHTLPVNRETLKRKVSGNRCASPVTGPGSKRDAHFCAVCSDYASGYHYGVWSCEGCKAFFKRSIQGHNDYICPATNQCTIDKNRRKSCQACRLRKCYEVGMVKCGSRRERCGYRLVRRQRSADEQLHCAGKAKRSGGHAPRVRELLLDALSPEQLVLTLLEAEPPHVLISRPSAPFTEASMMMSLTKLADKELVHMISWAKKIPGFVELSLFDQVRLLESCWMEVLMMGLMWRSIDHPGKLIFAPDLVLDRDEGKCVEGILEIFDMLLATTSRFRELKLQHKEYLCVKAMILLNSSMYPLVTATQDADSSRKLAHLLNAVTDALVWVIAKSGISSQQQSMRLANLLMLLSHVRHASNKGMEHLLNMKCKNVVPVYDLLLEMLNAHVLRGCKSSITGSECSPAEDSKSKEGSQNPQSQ
Sequence of human Norepinephrine Transporter (NET), SLC6A2 (gene 6530) (P23975 whole entry, looked up): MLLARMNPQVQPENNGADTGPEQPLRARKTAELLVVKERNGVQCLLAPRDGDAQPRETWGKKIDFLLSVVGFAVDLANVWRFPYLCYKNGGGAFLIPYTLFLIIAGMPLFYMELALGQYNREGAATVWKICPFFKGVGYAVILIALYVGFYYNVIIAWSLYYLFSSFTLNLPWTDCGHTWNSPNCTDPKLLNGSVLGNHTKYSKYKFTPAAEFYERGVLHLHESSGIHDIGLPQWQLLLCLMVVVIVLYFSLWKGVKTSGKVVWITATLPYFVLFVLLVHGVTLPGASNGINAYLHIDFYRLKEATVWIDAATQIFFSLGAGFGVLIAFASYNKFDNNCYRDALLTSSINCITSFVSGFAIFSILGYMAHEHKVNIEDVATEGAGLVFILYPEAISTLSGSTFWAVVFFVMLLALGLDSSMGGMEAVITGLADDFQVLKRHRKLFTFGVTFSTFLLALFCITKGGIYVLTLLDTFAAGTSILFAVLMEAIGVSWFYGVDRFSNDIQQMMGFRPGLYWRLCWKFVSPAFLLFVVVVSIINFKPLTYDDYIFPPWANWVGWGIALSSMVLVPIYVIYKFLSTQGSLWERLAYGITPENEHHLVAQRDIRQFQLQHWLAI
Sequence of mouse Estrogen Receptor alpha (Era), Esr1 (gene 13982) (P19785 whole entry, looked up): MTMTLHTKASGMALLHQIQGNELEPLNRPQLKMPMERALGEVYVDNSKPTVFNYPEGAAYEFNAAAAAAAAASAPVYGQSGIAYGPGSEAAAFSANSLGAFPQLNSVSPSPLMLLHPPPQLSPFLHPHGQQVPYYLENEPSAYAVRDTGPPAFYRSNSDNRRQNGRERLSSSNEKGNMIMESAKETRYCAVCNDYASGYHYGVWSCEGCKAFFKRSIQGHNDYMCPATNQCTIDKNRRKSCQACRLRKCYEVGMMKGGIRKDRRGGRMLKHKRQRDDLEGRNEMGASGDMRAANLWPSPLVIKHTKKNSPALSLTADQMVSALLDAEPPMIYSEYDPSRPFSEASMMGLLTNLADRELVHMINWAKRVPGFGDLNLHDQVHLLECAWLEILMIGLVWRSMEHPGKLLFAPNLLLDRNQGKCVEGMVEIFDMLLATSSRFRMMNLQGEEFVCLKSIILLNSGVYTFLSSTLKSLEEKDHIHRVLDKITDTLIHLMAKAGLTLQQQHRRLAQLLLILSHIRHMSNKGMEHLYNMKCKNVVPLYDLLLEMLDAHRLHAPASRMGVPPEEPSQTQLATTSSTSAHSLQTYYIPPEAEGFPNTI
Sequence of Nuclear receptor subfamily 1 group I member 2 (Homo sapiens) (O75469 whole entry, looked up): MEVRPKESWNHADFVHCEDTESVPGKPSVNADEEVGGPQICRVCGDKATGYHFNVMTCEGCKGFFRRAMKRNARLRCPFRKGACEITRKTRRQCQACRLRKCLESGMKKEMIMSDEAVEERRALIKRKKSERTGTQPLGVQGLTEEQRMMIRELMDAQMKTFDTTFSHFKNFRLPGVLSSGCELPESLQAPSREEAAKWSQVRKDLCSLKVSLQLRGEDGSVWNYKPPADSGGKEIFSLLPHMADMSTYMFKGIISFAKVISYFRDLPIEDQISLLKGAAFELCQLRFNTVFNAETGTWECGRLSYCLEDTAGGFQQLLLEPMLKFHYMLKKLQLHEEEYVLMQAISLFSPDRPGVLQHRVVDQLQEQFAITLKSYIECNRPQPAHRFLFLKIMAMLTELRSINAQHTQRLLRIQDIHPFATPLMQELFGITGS
Sequence of Estrogen receptor (Homo sapiens) + Estrogen receptor beta (Homo sapiens) (P03372 whole entry, looked up, the tested form may be a part): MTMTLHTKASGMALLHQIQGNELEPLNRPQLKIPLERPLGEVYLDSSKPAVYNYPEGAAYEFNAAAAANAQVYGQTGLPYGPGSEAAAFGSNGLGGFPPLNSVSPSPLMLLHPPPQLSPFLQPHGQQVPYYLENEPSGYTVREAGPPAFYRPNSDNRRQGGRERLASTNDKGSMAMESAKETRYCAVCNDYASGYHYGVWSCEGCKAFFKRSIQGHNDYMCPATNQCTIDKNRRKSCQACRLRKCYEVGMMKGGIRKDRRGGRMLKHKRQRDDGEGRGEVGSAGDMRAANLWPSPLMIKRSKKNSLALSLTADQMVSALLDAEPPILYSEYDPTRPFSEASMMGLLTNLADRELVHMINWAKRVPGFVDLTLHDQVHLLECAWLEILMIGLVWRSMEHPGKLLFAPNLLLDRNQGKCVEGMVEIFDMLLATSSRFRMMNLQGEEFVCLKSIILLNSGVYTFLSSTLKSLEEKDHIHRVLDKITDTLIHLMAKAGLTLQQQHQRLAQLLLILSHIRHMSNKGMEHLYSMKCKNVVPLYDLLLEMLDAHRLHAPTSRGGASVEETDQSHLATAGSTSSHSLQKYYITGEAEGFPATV
Sequence of Estrogen receptor (Homo sapiens) + Estrogen receptor beta (Homo sapiens) (Q92731 whole entry, looked up, the tested form may be a part): as the sequence (Q92731 whole entry, looked up, the tested form may be a part) above
Sequence of PGR (gene 5241) (P06401 whole entry, looked up): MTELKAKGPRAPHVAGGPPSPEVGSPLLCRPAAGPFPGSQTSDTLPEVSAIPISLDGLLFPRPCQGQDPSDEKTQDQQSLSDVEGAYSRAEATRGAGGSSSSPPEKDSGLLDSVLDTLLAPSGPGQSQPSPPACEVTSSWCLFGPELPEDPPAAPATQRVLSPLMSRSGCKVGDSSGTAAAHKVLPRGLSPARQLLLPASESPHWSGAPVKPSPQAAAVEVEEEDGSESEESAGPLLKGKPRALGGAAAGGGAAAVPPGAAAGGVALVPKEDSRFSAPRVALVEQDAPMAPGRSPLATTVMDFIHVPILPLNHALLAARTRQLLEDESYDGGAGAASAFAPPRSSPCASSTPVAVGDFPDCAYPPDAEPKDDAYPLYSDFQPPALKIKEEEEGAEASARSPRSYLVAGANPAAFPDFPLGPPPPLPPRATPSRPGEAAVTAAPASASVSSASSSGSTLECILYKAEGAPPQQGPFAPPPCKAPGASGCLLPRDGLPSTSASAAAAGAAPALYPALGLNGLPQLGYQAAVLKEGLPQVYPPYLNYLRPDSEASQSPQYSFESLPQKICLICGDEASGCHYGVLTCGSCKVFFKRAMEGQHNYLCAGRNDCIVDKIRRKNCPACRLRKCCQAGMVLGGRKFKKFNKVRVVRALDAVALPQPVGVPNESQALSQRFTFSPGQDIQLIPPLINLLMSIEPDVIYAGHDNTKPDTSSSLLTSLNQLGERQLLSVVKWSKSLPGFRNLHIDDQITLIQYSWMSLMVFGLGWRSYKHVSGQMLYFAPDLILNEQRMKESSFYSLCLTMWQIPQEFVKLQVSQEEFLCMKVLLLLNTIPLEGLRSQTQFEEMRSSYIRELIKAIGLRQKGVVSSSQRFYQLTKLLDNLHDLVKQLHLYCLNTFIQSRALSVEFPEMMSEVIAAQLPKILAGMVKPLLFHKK

With `c1ccc(B(c2ccccc2)c2ccccc2)cc1`, the compound was called inactive in experiment [1].
Consider `CCCCOc1ccc(N)cc1`, for which the half-maximal activity concentration (AC50) in [2] was 68.7 µM (active). In [3], the outcome was inactive.
With `Cc1cccc(N(C)C)c1`, the compound was classed as inactive in [4].
With `CO[Si](OC)(c1ccccc1)c1ccccc1`, the call in [5] was inactive.
Still for that read-out and setting: the result for `CC(C)c1ccccc1N` reads “inactive”.
`COC(=O)C1CCC(C(=O)OC)CC1` (stereo unspecified): the outcome in experiment [2], in experiment [3] and in experiment [6] was inactive.
For the compound `CN(C)Cc1ccccc1O`, the call in experiment [7], in experiment [8], in [2] and in experiment [3] was inactive.
Regarding `O[Si](c1ccccc1)(c1ccccc1)c1ccccc1`, the half-maximal activity concentration (AC50) in experiment [5] was 25 µM (active).
For `O=C(OCCOCCOCCOC(=O)c1ccccc1)c1ccccc1`, the outcome in experiment [2] and in experiment [6] was inactive.
`CCCCNc1ccccc1`: the compound was called inactive (with PGR (gene 5241); in experiment [9]).
In the case of `C1COCCN1`, the outcome in experiment [2] and in experiment [3] was inactive.
In the case of `Cc1ccc(S(=O)(=O)NCl)cc1`, the result in experiment [2], in experiment [3] and in experiment [6] was inactive.
`CC(=O)Nc1ccc(N=Nc2cc(C)ccc2O)cc1`: the AC50 in experiment [10] is 25 µM (active).
As for `CCCCCCCCCCCCCCCC[N+](C)(C)Cc1ccccc1`, the half-maximal activity concentration (AC50) in [11] was 1.23 µM (active); in experiment [12] it was 17.3 µM (active); in experiment [9], 1.89 µM (active); in [5] it was 2.45 µM (active). The compound was called inactive in [4].
Regarding `CCCCCCOC(=O)c1ccccc1`, the result in experiment [2] and in [3] was inactive.
Consider `CC(Cc1ccc(O)c(O)c1)C(C)Cc1ccc(O)c(O)c1` (stereo unspecified), for which the half-maximal activity concentration (AC50) in experiment [2] is 11.9 µM (active); in experiment [3] it was 11.9 µM (active); in experiment [13] it was 11.7 µM (active); in experiment [14], 4.6 µM (active); in [15] it was 1.79 µM (active); in [6], 5.16 µM (active). Besides, the AC50 in [16] is 4.91 µM (active); in experiment [1], 1.82 µM (active).
Take `CCN(CC)c1ccc2c(C)cc(=O)oc2c1`: the values for the AC50 in [12], in experiment [9] and in [5] were 13.6 µM (active), 20.2 µM (active) and 25 µM (active), respectively.
With `CCCCC(CC)COP(=O)(O)OCC(CC)CCCC` (stereo unspecified), the compound was classed as inactive in experiment [14], in experiment [6], in experiment [16] and in experiment [1]. The AC50 in [15] was 8.04 µM (active).
Take `Nc1ccc(Oc2cccc(Oc3ccc(N)cc3)c2)cc1`: the compound was classed as inactive (in the experiment with PGR (gene 5241); in experiment [5]). Further, the results for the AC50 in experiment [12] and in experiment [9] were 3.46 µM (active) and 1.02 µM (active), respectively.

For orientation: AC50 means the concentration at which the activity in the assay is half-maximal.
